We go through eight compounds from PubChem BioAssay (NCI).

Assay in all cases: NCI-60 one-dose screen, 48 h (100 = growth as untreated, 0 = no growth, -100 = all killed)
Holding throughout (details): 10 µM unless noted

The subject of assay [1] is SK-MEL-2 melanoma.
Assay [2] concerns EKVX NSCLC.
For assay [3], the system named is SN12C renal.
For assay [4], the system named is UO-31 renal.
Assay [5] relates to TK-10 renal.
The subject of assay [6] is ACHN renal.
The subject of assay [7] is CAKI-1 renal.
In assay [8] the test system is A498 renal.
Assay [9] concerns CCRF-CEM leukemia.
Assay [10] deals with MOLT-4 leukemia.
Assay [11] relates to SR leukemia.
The test system of assay [12] is RPMI-8226 leukemia.
Assay [13] has as its system OVCAR-8 ovarian.
The test system of assay [14] is OVCAR-4 ovarian.
Assay [15] concerns SK-OV-3 ovarian.
In assay [16] the test system is IGROV1 ovarian.
Assay [17] has as its system OVCAR-3 ovarian.
For assay [18], the system named is HS 578T breast.
Assay [19] concerns NCI/ADR-RES ovarian.
Assay [20] deals with OVCAR-5 ovarian.

This is part of a sample that, as a whole, favours compounds with a hit. Of some 83,000 tested, about 20% had one in any assay.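 96-well plates, one dose, 48 hours. Percent growth reported; active if below 10.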 Values without a mark were called inactive. The source made the active and inactive calls.

For `O=C(N=Nc1c(O)[nH]c2ccc(Br)cc12)c1ccc2nc(-c3ccc(Cl)cc3)[nH]c2c1`, the growth is 2.45% (active) in assay [1]; -14.1% (active) in [2]; -50.8% (active) in assay [3]; 73.2% in assay [4]; 54.3% in [5]; 50.5% in assay [6]. Moreover, the growth in [7] was 68.1%; in [8], 115%; in assay [9], 7.74% (active); in [10], -0.379% (active); in assay [11] it was 15.1%; in [12] it was 58.6%. In addition, the growth in assay [13] is -25.9% (active); in assay [14], -28% (active); in [15] it was 24.3%; in assay [16] it was -49.4% (active); in assay [17], -4.77% (active); in assay [18], -1.71% (active). The growth in assay [19] was 92.4%.
On to `O=C(CSc1nnc(-c2ccc(-c3nc4ccccc4[nH]3)cc2)o1)Nc1ccccc1`, for which the growth in assay [1] was 91.4%; in assay [2], 93.9%; in assay [3], 79.7%; in [4], 104%; in assay [5] it was 106%; in assay [6] it was 23.1%. Besides, the growth in [7] was 86%; in assay [8] it was 130%; in [9], 59%; in assay [10] it was 27.4%; in assay [11], 34.1%; in assay [12], 56.5%. Moreover, the growth in [13] was 31.5%; in assay [14], 94%; in assay [15], 84.7%; in [16], 85%; in [17] it was 92.2%; in [18], 70.9%. In addition, in assay [19], the growth is 76.3%.
For `Cc1cc(N=C(N)c2ccccc2)ccc1OCCCCCCCCn1ccnc1`, the growth was -28.2% (active) in [1]; 20.7% in assay [2]; 12.7% in assay [3]; -30.2% (active) in [4]; 32.9% in assay [5]; 9.56% (active) in assay [6]. Moreover, the growth is 20.2% in [7]; 64.6% in [8]; 12.3% in assay [9]; 14.1% in assay [10]; 0.698% (active) in [11]; 1.47% (active) in [20]. Moreover, the growth in assay [14] was 37.5%; in assay [15] it was 16.7%; in assay [16] it was 6.54% (active); in assay [18], 13.6%.
On to `NC(=Nc1ccc(OCCCCCCCCn2cnnn2)cc1)c1ccccc1`, for which the growth is 21% in assay [1]; 40% in [2]; 27% in [3]; 41.6% in assay [4]; 64.8% in assay [5]; 32.3% in [6]. For the same compound, the growth was 35.2% in assay [7]; 114% in [8]; 19.6% in assay [9]; 20.9% in assay [10]; 14.6% in assay [11]; 29.5% in assay [12]. Further, the growth was 23.1% in assay [20]; 56% in assay [14]; 35.3% in assay [15]; 24.4% in assay [16]; 22% in assay [18].
With `Cc1ccc(C(=O)C[n+]2cccc3c4ccccc4ccc32)cc1`, the growth in [1] was 36.5%; in assay [2], 28.9%; in assay [3] it was 14.7%; in [4], 29.7%; in assay [5], 41.3%; in assay [6] it was 50.6%. Also, the growth is 53.2% in assay [7]; 75.2% in [8]; 28.1% in assay [9]; 14.4% in [10]; 2.32% (active) in assay [11]; 4.63% (active) in [12]. Moreover, the growth in assay [13] was 22.5%; in [14] it was 21.1%; in assay [15] it was 33.9%; in [16], 30.9%; in assay [17] it was 30.3%; in assay [18], 27.6%. Also, the growth in assay [19] is 80.9%.
On to `Clc1ccccc1Nc1nnc(-c2c[nH]c3ccccc23)o1`, for which the growth is -2.89% (active) in [1]; 18.7% in [2]; 26.6% in assay [3]; 33.1% in assay [4]; 69% in assay [5]; 39.9% in assay [6]. The growth in assay [7] is 32.7%; in assay [8] it was 113%; in [9] it was 9.07% (active); in assay [10], 5.42% (active); in assay [11], 15.7%; in [12], 4.23% (active). In addition, the growth was 13.4% in assay [13]; 73.2% in [14]; 22.1% in assay [15]; 19.4% in assay [16]; 9.25% (active) in assay [17]; 18.2% in assay [18]. The growth in assay [19] is -18.8% (active).
Take `O=C(CSc1nc2ccccc2c(=O)[nH]1)Nc1ccccc1C(=O)O`: the growth in [1] was 116%; in assay [2] it was 92.3%; in assay [3], 98.9%; in assay [4] it was 71.8%; in assay [5], 116%; in assay [6], 89.3%. In addition, the growth in assay [7] is 89.9%; in [8], 216%; in assay [9], 90.5%; in assay [10] it was 97%; in assay [11], 95.2%; in assay [12], 102%. Also, the growth in assay [13] is 109%; in assay [14], 109%; in [15] it was 90.7%; in assay [16] it was 109%; in [17] it was 106%; in [18] it was 79.3%. Further, the growth in [19] was 103%.
In the case of `CCCCCCCCc1ccc(C(=O)Nc2cccc(O)c2)cc1`, the growth in assay [1] is 83.8%; in [2], 66.4%; in assay [3] it was 65.4%; in assay [4] it was 34.4%; in [5] it was 106%; in assay [6], 57.3%. In addition, the growth in assay [7] was 77.8%; in assay [8], 115%; in assay [9], 0.746% (active); in assay [10] it was 35.5%; in [11], 29.8%; in assay [12], 35%. For the same compound, the growth was 83% in assay [13]; 78.8% in assay [14]; 109% in [15]; 85.6% in assay [16]; 91.2% in [17]; 81.4% in assay [18]. Moreover, the growth in assay [19] was 59%.
